Screens deposited in PubChem by several laboratories.
Only some compounds are listed: those with a hit (about 7.2% of all), similar ones and a draw of the others.
Efflux pump mplx – inhibitors of Candida efflux pumps in yeast, primary screen, S. cerevisiae, Nile Red, multiplex; S. cerevisiae Candida pump triplex; inhibition, % at 10 µM; actives 0.44% (n = 330,000);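 active means plate passing quality check with inhibition over a set limit, or well fluorescence over plate mean plus 4 SD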;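 further: Nile Red retained in pooled yeast measured as flow cytometry median fluorescence; 0% = buffer negative control and 100% = Enniatin B positive control; higher means more Nile Red kept so more efflux inhibition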
Bfl-1 A1 inh – caspase 3/7 activation in MEF A1-2A-BIM cells, primary screen, A1 inhibitor project, cell-based, luminescence, HTS; actives 0.066% (n = 330,000); caspase activation, % (no concentration beside the values); AID 2462, 2010; Caspase-Glo 3/7 luminescence, 3 h; percent of clofoctol response, vehicle zero;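 active means over half of replicate activation scores above 10%, or exactly half above 10 with the replicate mean above 10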
SUMO Mot1 rescue – yeast Mot1-301 growth rescue at high temperature, primary screen, SUMOylation pathway inhibitor project, S. cerevisiae, ATP luminescence, 38.5C; S. cerevisiae Mot1-301 growth rescue; percent above DMSO median, 100 means doubled; growth rescue, % at 18.8 µM; actives 1% (n = 320,000);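 active means every valid replicate shows activation above 250% relative to neutral control wells; inactive means the rest, any valid replicate at or below 250%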;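 further: OY570 slx delta 5 strain wells were the positive control but not used for scaling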
VLA-4 inh – inhibition in human VLA-4 binding assay, primary screen, VLA-4 allosteric modulator project, MLPCN library, flow cytometry, VLA-4 expressing cells | ligand binding flow cytometry | actives 0.2% (n = 330,000) | inhibition, % (about 7 µM as worked out from the volumes in the protocol) | AID 2557, 2010; in the data active means inhibition above about 50%
ALR H2O2 inh – inhibitors of human ALR sulfhydryl oxidase, primary screen, biochemical, H2O2 detection, HRP-luminol luminescence, single point. FAD-linked sulfhydryl oxidase ALR (Homo sapiens), P55789. purified ALR, DTT oxidation. inhibition, % (no concentration beside the values). actives 3.8% (n = 290,000);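 active means mean replicate inhibition above about 79%, with every replicate also reaching it, limit read from the data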
AHR activator – AHR activators, primary screen, cell-based, luminescence, luciferase reporter, human; actives 2.5% (n = 320,000); activation, % at 5 µM; AHR-responsive luciferase reporter cells; AID 2796, 2010; Aryl hydrocarbon receptor (Homo sapiens), P35869; in the data active means activation above about 47%;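 further: 0% = vehicle wells and 100% = reference agonist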
Target sequence (P35869 whole entry, looked up): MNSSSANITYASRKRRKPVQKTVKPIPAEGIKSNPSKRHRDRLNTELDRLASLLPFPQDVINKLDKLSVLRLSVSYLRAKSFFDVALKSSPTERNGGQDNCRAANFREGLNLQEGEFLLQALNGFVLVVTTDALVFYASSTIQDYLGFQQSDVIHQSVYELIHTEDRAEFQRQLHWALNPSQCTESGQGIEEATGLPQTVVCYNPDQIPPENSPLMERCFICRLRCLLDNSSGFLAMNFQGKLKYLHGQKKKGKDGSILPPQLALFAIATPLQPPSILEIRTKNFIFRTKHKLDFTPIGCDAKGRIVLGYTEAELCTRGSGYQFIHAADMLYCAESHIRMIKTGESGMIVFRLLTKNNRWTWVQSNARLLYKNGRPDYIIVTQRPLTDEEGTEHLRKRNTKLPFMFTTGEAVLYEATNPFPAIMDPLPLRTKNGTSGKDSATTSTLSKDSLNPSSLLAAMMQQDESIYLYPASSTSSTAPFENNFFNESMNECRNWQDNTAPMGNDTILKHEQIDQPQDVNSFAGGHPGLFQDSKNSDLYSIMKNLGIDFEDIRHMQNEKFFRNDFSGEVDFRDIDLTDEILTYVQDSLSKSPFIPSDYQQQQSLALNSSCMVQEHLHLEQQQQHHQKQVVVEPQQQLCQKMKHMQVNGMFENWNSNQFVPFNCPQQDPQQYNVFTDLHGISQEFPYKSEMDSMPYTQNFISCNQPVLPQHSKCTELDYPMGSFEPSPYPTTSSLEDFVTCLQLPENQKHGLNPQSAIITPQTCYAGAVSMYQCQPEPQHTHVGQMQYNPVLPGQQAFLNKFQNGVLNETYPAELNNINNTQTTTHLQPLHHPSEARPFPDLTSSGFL
* marks the source's active call; other numbers are inactive results; i = inactive; ? = inconclusive; / = no result shown; ! = a repeat was not active.

SMILES	Efflux pump mplx	Bfl-1 A1 inh	SUMO Mot1 rescue	VLA-4 inh	ALR H2O2 inh	AHR activator
COC(=O)[C@@H](NC(=O)N1CCC(Cc2ccccc2)CC1)C(C)C	0.1	-0.7	78.5	3.3	-2.7	-1.0
Cc1cc(O)c(/C=N/Nc2ccccc2Cl)c(=O)o1	-0.1	-5.1	192.8	8.9	?	8.4
O=C(Nc1ccccc1)c1cc(Cl)nc2ccccc12	-0.2	-0.8	9.7	-6.9	-3.1	49.2*
O=C(CSc1nnc(-c2ccccc2Br)o1)N1CCc2ccccc2C1	-0.1	0.1	11.5	-5.1	1.4	3.2
COc1ccc(/C=N/NC(=O)c2ccco2)cc1Cn1nc(C)c([N+](=O)[O-])c1C	0.0	-0.2	-5.0	-1.0	26.1	4.4
Cc1ccc(C)c(-n2c(-c3ccc4c(c3)OCO4)n[nH]c2=S)c1	0.0	0.7	96.8	/	82.7*	-0.7
COc1ccccc1NC(=S)NNC(=O)c1cc(C)n(C)n1	-0.1	1.9	-8.6	-2.3	77.0*	1.2
Cc1cc(NC(=O)c2cc(-c3ccc(C)s3)nc3ccccc23)no1	-0.2	-0.3	-2.7	4.0	/	11.4
CCN(c1ccc(NC(=O)CSCc2c(C)noc2C)cc1)C(C)C	-0.1	-0.1	0.3	-27.1	99.2*	7.1
COc1ccc(-c2cc(C(F)(F)F)c3c(N)c(C(=O)NCCSC)sc3n2)cc1	0.1	0.7	7.8	-53.3	21.7	61.6*
O=C(NCCCN1CCOCC1)/C(=C/c1cccs1)NC(=O)c1ccccc1	-0.1	0.8	-7.1	-12.9	-4.4	0.0
COc1cc(/C=N/NC(=O)CCNC(=O)c2ccccc2Cl)ccc1O	0.0	0.2	1.8	-0.9	98.8*	2.2
COc1cc(C(=O)OC(C)CN2C(C)CCCC2C)cc(OC)c1OC (centres undefined)	-0.2	-0.6	-0.5	14.3	-2.3	0.2
O=C(CSc1ccc(-c2ccccn2)nn1)c1ccc([N+](=O)[O-])cc1	-0.1	-0.1	-19.7	7.9	2.3	2.1
C#CCNC(=O)C1=C[C@H](C2CCCCC2)C[C@H](OCc2ccc(CO)cc2)O1	0.1	-0.3	6.9	-4.1	-3.7	0.0
CCOC(=O)CCNC(=O)N1CCCC(CNS(=O)(=O)c2cccs2)C1 (centres undefined)	-0.1	-1.0	7.4	1.0	/	0.3
CC(C)(C)c1nnc(SCC(=O)Nc2ccc(N3CCCCC3)cc2)n1N	-0.2	0.7	15.0	10.1	99.2*	7.0
Cc1ccc2c3c([nH]c2c1)C(=O)CC(C)(C)S3	0.0	0.1	-3.3	6.3	98.1*	-1.6
Cc1ccnc(NC(=O)c2cccc(S(=O)(=O)N3CCN(c4ccc(F)cc4)CC3)c2)c1	0.0	0.0	180.7	-4.3	/	6.3
CSc1ccc(CNc2ccccc2)cc1	0.0	-0.5	3.2	-4.3	89.9*	-0.4
O=C(Nc1ccccc1)c1ccc2c(c1)OCCO2	-0.1	-6.0	-20.6	-8.6	-7.1	-2.2
COc1ccc(N2CCN(C(=O)CN(Cc3ccccc3)S(C)(=O)=O)CC2)cc1	0.0	-0.1	35.7	14.4	86.2*	-1.3
Cc1nc(SCC(=O)c2cccc([N+](=O)[O-])c2)n[nH]1	0.1	0.5	-6.3	5.4	/	4.2
CCCn1cnc2cc(NCc3ccc(Br)cc3)ccc21	0.0	-0.2	-0.7	3.3	44.2	86.9*
Cn1ncc([N+](=O)[O-])c1C(=O)Nc1ccc(-c2ccccc2)cc1	0.0	0.3	-5.0	27.5	-65.0	72.6*
SMILES	Efflux pump mplx	Bfl-1 A1 inh	SUMO Mot1 rescue	VLA-4 inh	ALR H2O2 inh	AHR activator
O=C(NO)c1ccc(OC(F)F)cc1	0.0	0.0	45.4	3.4	98.7*	1.2
CN(C)S(=O)(=O)c1cc(NC(=O)CN2CCOCC2)ccc1Cl	0.0	-0.8	38.8	-184.9	-19.9	-2.5
O=S(=O)(c1ccc(F)cc1)N1CCN(c2nc(-c3cccnc3)nc3ccccc23)CC1	0.1	-0.9	-10.3	-15.7	8.6	2.5
CC(C(O)c1ccc(O)cc1)N1CCC(Cc2ccccc2)CC1 (centres undefined)	0.4	0.7	332.5*!	12.7	15.3	-1.4
Cc1ccc(S(=O)(=O)Nc2ccc(N=Nc3ccc(O)cc3)cc2)cc1	0.4	0.9	-4.5	7.4	90.1*	7.2
CCOc1ccccc1-c1nc(-c2ccncc2)no1	-0.1	-7.1	13.5	0.7	-1.2	48.1*
Nc1ccc2nc(-c3cccc(-c4nc5ccc(N)cc5[nH]4)n3)[nH]c2c1	-0.2	0.5	0.1	-9.8	98.8*	7.2
CC(=O)N1N=C(c2ccc(C)o2)CC1c1cccc(F)c1 (centres undefined)	0.1	0.4	-9.6	-8.6	-0.5	-0.1
Cc1ccc2c(c1)NC(=O)c1cccnc1N2	0.0	1.3	1.3	-4.8	98.4*	3.3
Cc1ccc(S(=O)(=O)c2cnc(-c3ccccc3)nc2N2CCCCC2)cc1	0.0	0.5	-18.9	-3.0	/	2.9
COc1cccc(/C=C2\SC(N3CCCC(C)C3)=NC2=O)c1OC (centres undefined)	-0.1	-0.2	-6.5	9.4	97.2*	9.4
CCCOc1ccc(C(=O)NC(=S)Nc2nc3ccccc3s2)cc1	0.1	2.7	-1.7	0.3	-1.8	82.0*
O=C(Nc1ccnn1C1CCN(C(=O)Cc2cccc(Cl)c2)CC1)C1CC1	0.1	0.4	39.7	-7.5	-12.3	-0.1
Cc1cc(NCCCn2ccnc2)n2nc(C)c(-c3ccc(Cl)cc3)c2n1	0.0	0.6	-0.8	11.0	15.1	48.4*
O=C(c1cncc(Br)c1)N1CCN(S(=O)(=O)c2ccc(Cl)cc2)CC1	0.0	-0.2	306.3*	-4.4	-8.6	2.9
c1cncc(-c2nc3cc4ccccc4cc3[nH]2)c1	0.0	-8.7	23.9	-11.8	-61.1	55.5*
COCC(=O)Nc1cc(Cl)ccc1C	-0.1	0.8	4.9	10.2	-4.3	4.4
CN1CCN(S(=O)(=O)c2ccc(NC(=O)c3cccs3)cc2)CC1	-0.1	-0.7	129.3	5.8	-0.2	1.2
O=C(CSc1nc2ccccc2[nH]1)Nc1cccc(S(=O)(=O)N2CCOCC2)c1	-0.1	0.3	-0.7	-2.9	/	1.0
CCNc1nc(ON=C(C)C)nc(N(C)C)n1	0.7	1.2	3.0	9.1	-1.8	0.9
